# CYP2C9 inh: inhibitors of human CYP2C9. CYP2C9 Supersomes, luciferin-H conversion, luminescence. inhibition, % at 5 µM. actives 20% (n = 96,000). AID 777;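 active means blocking of liver enzyme CYP2C9 beyond about 50% at 5 µM, limit read from the data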
# Target sequence (P11712 whole entry, looked up): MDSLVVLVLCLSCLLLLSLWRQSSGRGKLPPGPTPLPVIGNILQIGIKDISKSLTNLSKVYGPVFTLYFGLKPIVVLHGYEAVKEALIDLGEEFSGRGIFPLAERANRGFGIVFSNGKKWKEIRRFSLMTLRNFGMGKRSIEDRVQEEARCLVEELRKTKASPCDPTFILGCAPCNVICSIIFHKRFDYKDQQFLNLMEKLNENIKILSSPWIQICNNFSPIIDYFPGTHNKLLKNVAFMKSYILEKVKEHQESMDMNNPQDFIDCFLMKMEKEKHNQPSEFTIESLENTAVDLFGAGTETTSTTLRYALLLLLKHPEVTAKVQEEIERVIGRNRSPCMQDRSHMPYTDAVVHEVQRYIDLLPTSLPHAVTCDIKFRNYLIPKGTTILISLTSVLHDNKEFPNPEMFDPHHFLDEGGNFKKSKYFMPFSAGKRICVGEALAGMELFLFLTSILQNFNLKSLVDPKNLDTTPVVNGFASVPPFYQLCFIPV
# CYP2C19 activ: activators of human cytochrome P450 2C19 | P33261 | recombinant CYP2C19, luciferin-H EGE luminescence; stronger effect = higher value; 0 = fully inhibited enzyme, 1 = untreated enzyme | activation factor at 5 µM | 96,000 tested, under 10 active | AID 1025;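 active means activation factor of at least 2 at 5 µM in the primary screen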;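 further: 0 = wells with 2.5 mM tranylcypromine and 1 = vehicle-only wells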
# CYP2C19 inh: inhibitors of human CYP2C19; inhibition, % at 5 µM; CYP2C19 Supersomes, luciferin-H EGE luminescence, 30 min; actives 21% (n = 96,000);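 active means CYP2C19 inhibition above a set limit at 5 µM in the primary screen, cut at about 50% in these data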;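 further: plate controls were negative control wells for no effect and 2.5 mM tranylcypromine positive control for full effect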
# CYP2C9 activ: increases human cytochrome P450 2C9 activity; AID 1024; P11712; recombinant CYP2C9, luciferin-H conversion, luminescence; stronger effect = higher value; factor 1 = untreated enzyme, 0 = blocked; activation factor at 5 µM; actives 1.4% (n = 96,000);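 active means activation factor of 2 or more for CYP2C9 at a 5 µM dose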;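 further: 0 = sulfaphenazole-blocked wells and 1 = vehicle-only wells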
# Cav32 inh: blocks human Cav3.2 T-type calcium channel; O95180; Cav3.2-expressing cells, Fluo-4 calcium fluorescence FDSS; stronger effect = lower value; B-score at 10 µM; actives 4% (n = 100,000);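 active means single-dose well whose peak fluorescence ratio is a statistical outlier from its plate by either plate-standardised score or position-corrected B-score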
# The depositor's hits bear a star; nt = no result shown. This is a sample that favours compounds with a hit; in the whole collection about 27% have one here.
SMILES,CYP2C9 inh,CYP2C19 activ,CYP2C19 inh,CYP2C9 activ,Cav32 inh
Cc1sc2ncnc(OCC(=O)c3ccc(S(=O)(=O)N4CCCC4)cc3)c2c1C,69*,0.3,73*,0.3,0.028
COc1ccc(CNC(=O)C2CCCN(S(=O)(=O)c3c(C)n[nH]c3C)C2)cc1 (stereo not drawn),-11,1.1,-6,1.1,-0.049
Cc1cccn2c(=O)c(C=Nc3c(C)n(C)n(-c4ccccc4)c3=O)c(N3CCCC3)nc12,15,0.9,11,0.8,nt
Fc1ccc(Cn2c(SCc3ccc(F)c(F)c3)nnc2C(F)(F)F)cc1,57*,0.3,67*,0.4,-3.8*
COc1ccc(OC)c(S(=O)(=O)Nc2ccc(C(C)=O)cc2)c1,44,0.5,47,0.6,0.27
Cc1cc(Cl)ccc1OCC(=O)Nc1nc(-c2cccs2)cs1,56*,0.8,21,0.4,-3.2
Cc1ccc(N2C(=O)C(CC(=O)Nc3cccc(F)c3)N(C3CC3)C2=O)cc1 (stereo not drawn),nt,nt,nt,nt,-0.093
Cc1[nH]n(-c2ccccc2)c(=O)c1-c1ccc(Cl)cc1,45,1,3,0.5,-0.032
CCOC(=O)c1ccc(NC(=O)C2=C(C)Nc3nc(CCCO)nn3C2c2cccc(C)c2)cc1 (stereo not drawn),17,0.8,15,0.8,-0.12
COc1ccc(NS(=O)(=O)c2ccc(NC(=O)C3CCCO3)cc2)cc1 (stereo not drawn),65*,0.3,69*,0.3,0.27
CC(C)(C)NC(=O)CN(C(=O)Cn1nnc(-c2ccc(Cl)cc2)n1)C1CCN(Cc2ccccc2)CC1,nt,nt,nt,nt,-7.6*
Cc1cccc(OCC(=O)Nc2ccc(N3CCN(C(=O)c4ccco4)CC3)cc2)c1,44,0.3,66*,0.6,0.25
Cc1cccc(OC(=O)CN2C(=O)C3C4CCC(C4)C3C2=O)c1C (stereo not drawn),6,0.7,30,0.9,0.95
NC(=O)CSc1oc(-c2ccc(F)cc2)nc1S(=O)(=O)c1ccccc1,38,0.1,85*,0.6,0.34
CCn1c(C)nc2cc(S(=O)(=O)N3CCCC3)ccc21,-35,0.9,13,1.3,-0.26
CCOC(=O)N1CCN(C(=O)C2CC(c3cc(OC)ccc3OC)=NO2)CC1 (stereo not drawn),-28,1.1,-9,1.3,0.62
O=C(COc1ncnc2ccccc12)NCCCN1CCCC1=O,-26,1.2,-23,1.3,0.82
O=C(C1CCCN(S(=O)(=O)c2cccc3cccnc23)C1)N1CCc2ccccc21 (stereo not drawn),-29,0.7,29,1.3,0.2
O=C(c1cccs1)N(CCO)Cc1cc2cc3c(cc2[nH]c1=O)OCCO3,11,1,-2,0.9,1
CS(=O)(=O)N(CC(=O)NCc1ccc2c(c1)OCO2)Cc1ccccc1,34,0.4,62*,0.7,0.53
COc1cccc(N2CCN(C(=O)CN(c3ccc(C)cc3)S(=O)(=O)c3c(C)n[nH]c3C)CC2)c1,81*,0.4,58*,0.2,-1.8
Cc1ccc2c(c1)cc(C)c1nnc(SCC(=O)NCc3ccco3)n12,-29,0.8,23,1.3,-0.4
CCOc1ccccc1NS(=O)(=O)c1ccc(Br)s1,26,0.1,95*,0.7,-0.3
COC(C[C@@H](O)[C@H](C)[C@@H](O)COCc1ccccc1)OC,nt,nt,nt,nt,0.31
O=C(O)CC(=O)Nc1ccccc1C(=O)O,-22,1,-3,1.2,-1
SMILES,CYP2C9 inh,CYP2C19 activ,CYP2C19 inh,CYP2C9 activ,Cav32 inh
CSC(=NS(=O)(=O)c1ccccc1)SC,-42,0.9,7,1.4,0.82
CCCCCC(=O)Nc1c(-c2ccc(OC)cc2)c(=O)c2ccccc2n1C,50,1.2,-15,0.5,0.39
CC(=O)c1cccc(S(=O)(=O)N2CCN(c3nc4cc(C)cc(C)c4cc3C#N)CC2)c1,67*,0.4,58*,0.3,-1.8
CCC(OC(=O)c1nsc(Cl)c1Cl)C(=O)NCc1ccco1 (stereo not drawn),57*,0.4,59*,0.4,-1.1
CC1CCCC(NC(=O)COC(=O)CCC2CCCC2)C1C (stereo not drawn),64*,0.6,40,0.4,0.29
CCOC(=O)C[C@H]1c2ccc(C(F)(F)F)cc2S(=O)(=O)N1C(C)C,nt,nt,nt,nt,0.3
Cc1noc(C)c1CSc1nc2sc(C)c(C)c2c(=O)n1-c1ccccc1,50*,1,-3,0.5,-1.2
CCCCc1ccc(C2C(C#N)=C(N)SC(N)=C2C#N)s1,99*,0.3,68*,0,2.3
CS(=O)(=O)Nc1ccc(C(=O)N2CCN(c3ccccc3)CC2)cc1,2,1.1,-8,1,0.38
CCOc1ccc(CN2CCC(C(=O)N3CCN(c4ccccc4F)CC3)CC2)cc1OC,-4,1.2,-15,1,0.12
CCC1=Nc2ccccc2NC2=C1C(=O)CCC2,-27,0.4,63*,1.3,1.3
COc1ccc(-n2c(Cc3cccn3C)nnc2SCC(=O)NCc2ccc(F)cc2)cc1,40,0.1,89*,0.6,-7.1*
CCc1ccccc1NC(=O)c1cc2sccc2n1C,-10,0.7,25,1.1,-2.4*
CCN(Cc1ccncc1)C(=O)C1CCN(S(=O)(=O)c2cccs2)CC1,99*,0.2,80*,0,0.68
COc1ccc(Cn2nnnc2CN(Cc2cc3cc(C)ccc3[nH]c2=O)C2CCCC2)cc1,25,0.7,25,0.7,-0.017
CC(=O)Nc1c(C#N)c(C(C)(C)C)cn1C,-22,1.1,-10,1.2,-0.43
C=CCn1c(CCNC(=O)c2cccs2)nnc1SCC(=O)c1ccc(Cl)cc1,79*,0.2,78*,0.2,-0.47
Cc1nc2ccccn2c1C(=O)N/N=C/c1cc(C)n(-c2ccc(Br)cc2)c1C,nt,nt,nt,nt,-1.7
Cn1c(=O)c2c(nc(SCc3ccccc3)n2Cc2ccc(Cl)cc2)n(C)c1=O,nt,nt,nt,nt,-4.4*
Cn1c(=O)cc(OCC(=O)NCc2ccccn2)c2ccccc21,-54,0.9,8,1.5,0.6
COc1cccc(NC(=O)N[C@@H](Cc2ccccc2)C(=O)O)c1,6,0.9,5,0.9,-0.33
COc1ccc(Cn2c(SCc3cc(C)ccc3C)nc3cc(OC)c(OC)cc3c2=N)cc1,56*,0.6,37,0.4,-0.8
COc1ccc(CC(=O)Nc2c3c(nn2-c2cccc(C)c2C)CS(=O)C3)cc1OC (stereo not drawn),6,0.2,79*,0.9,1.7

# Compound activity (PubChem)
